# Assay results reported in PubChem BioAssay (NCI).
# The panel holds about 83,000 compounds, 20% with a hit somewhere; the sample as a whole holds those more often.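 Single-dose data. Exposure time 48 hours. Values below 10 considered active.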 A number with no mark means an inactive call. Calls of active or inactive are those of the source.
# Key:
# Test in all cases: NCI-60 one-dose screen, 48 h (100 = growth as untreated, 0 = no growth, -100 = all killed)
# Conditions in all cases: 10 µM unless noted
# SK-MEL-2 melanoma = system: SK-MEL-2 melanoma
# EKVX NSCLC = system: EKVX NSCLC
# SN12C renal = system: SN12C renal
# UO-31 renal = system: UO-31 renal
# ACHN renal = system: ACHN renal
# CAKI-1 renal = system: CAKI-1 renal
# A498 renal = system: A498 renal
# CCRF-CEM leukemia = system: CCRF-CEM leukemia
# MOLT-4 leukemia = system: MOLT-4 leukemia
Compound,growth (SK-MEL-2 melanoma),growth (EKVX NSCLC),growth (SN12C renal),growth (UO-31 renal),growth (ACHN renal),growth (CAKI-1 renal),growth (A498 renal),growth (CCRF-CEM leukemia),growth (MOLT-4 leukemia)
Nc1ccn(C2O[C@H](CO)[C@@H](O)[C@@H]2O)c(=O)n1 (stereo partly specified),88.3%,91.8%,37.1%,1.02% (active),0.769% (active),12.4%,66.8%,6.02% (active),13.6%
O=C(CNc1ccc2c(c1)C(=O)c1ccccc1C2=O)Nc1ccc2c(c1)C(=O)c1ccccc1C2=O,-74.4% (active),-18.5% (active),-87% (active),-96.5% (active),-94.3% (active),-80.8% (active),27.6%,-11.6% (active),-36.6% (active)
CC1c2ccccc2-c2ccccc2N1C (stereo unspecified),101%,124%,89.6%,70.7%,103%,95.7%,–,101%,103%
COc1cnc2c(c1)C(=O)c1c-2n(CCCN2CCC(O)CC2)c(=O)c2cc(F)ccc12,3.49% (active),2.5% (active),9.71% (active),-89.4% (active),-58% (active),–,-87.9% (active),-2.05% (active),-19.2% (active)
C[C@@H]1[C@H]2[C@H](C=C3[C@@H]4CC[C@H]5Cc6nc7c(nc6C[C@]5(C)[C@H]4C[C@@H](O)[C@@]32C)C[C@@H]2CC[C@H]3C4=C[C@@H]5O[C@@]6(CC[C@](C)(CO)O6)[C@@H](C)[C@@]5(O)[C@@]4(C)[C@H](O)C[C@@H]3[C@@]2(C)C7)O[C@]12CCC(C)(C)O2,30.8%,21.8%,67.9%,-6.3% (active),42.5%,–,-72.6% (active),2.79% (active),-21.1% (active)
COc1ccc(NS(=O)(=O)N2CCCCC2)cc1,99.1%,115%,93%,76.4%,104%,103%,80%,89.6%,99.8%
